Measurements taken from PubChem BioAssay (NCI).
About 83,000 compounds went through this panel and 20% of them were active in at least one assay; those are over-represented in the sample as a whole.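 Interpretation: 100, growth as untreated; towards 0, rising growth inhibition; 0, no net growth; 0 to -100, cell death. Compounds scoring below 10 were considered active.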 Active and inactive are the calls of the source.

Columns and labels:
Test in all cases: NCI-60 one-dose screen, 48 h (100 = growth as untreated, 0 = no growth, -100 = all killed)
Conditions in all cases: 10 µM unless noted
[1] = system: SK-MEL-2 melanoma
[2] = system: EKVX NSCLC
[3] = system: UO-31 renal
[4] = system: TK-10 renal
[5] = system: ACHN renal
[6] = system: CAKI-1 renal
[7] = system: A498 renal
[8] = system: CCRF-CEM leukemia
[9] = system: MOLT-4 leukemia
[10] = system: SR leukemia
[11] = system: OVCAR-8 ovarian
[12] = system: OVCAR-5 ovarian
[13] = system: OVCAR-4 ovarian
[14] = system: SK-OV-3 ovarian
[15] = system: IGROV1 ovarian
[16] = system: HS 578T breast
[17] = system: NCI/ADR-RES ovarian
[18] = system: SN12C renal
[19] = system: RPMI-8226 leukemia
[20] = system: OVCAR-3 ovarian

Measured: growth

Cc1cc(C)on1
inactive: [1] 99.6% | [2] 99.2% | [3] 84.5% | [4] 103% | [5] 104% | [6] 98.4% | [7] 121% | [8] 96% | [9] 92.3% | [10] 70.8% | [11] 92.4% | [12] 116% | [13] 98% | [14] 111% | [15] 110% | [16] 102% | [17] 109%

CCc1nc2ccccc2[nH]1
inactive: [1] 127% | [2] 112% | [18] 95.6% | [4] 118% | [5] 108% | [6] 109% | [7] 96.1% | [8] 98.8% | [9] 97.5% | [10] 100% | [19] 98.9% | [11] 101% | [12] 110% | [13] 112% | [14] 105% | [15] 130% | [20] 119% | [16] 94.3% | [17] 111%

O=[N+]([O-])c1ccccc1C(O)Cc1ccc2ccccc2n1 (configuration not stated)
inactive: [1] 108% | [2] 83.8% | [18] 95.2% | [3] 66.6% | [6] 88% | [7] 68% | [10] 95.6% | [19] 95.1% | [11] 97.2% | [12] 91.1% | [13] 92.8% | [14] 84.9% | [15] 80.5% | [20] 93.2% | [16] 98.9% | [17] 93%
active: [8] -50.2% | [9] -6.33%

Cc1c(C(=O)O[C@H]2[C@@H]3[C@H](C)CC[C@H]3[C@]3(C)O[C@@]2(C2CCCCC2)C[C@H]3OC(=O)CO)ccc2ccccc12
active: [18] -1.88% | [5] -36.4% | [6] 0.73% | [7] -76.6% | [8] -4.66% | [19] -40.7% | [16] -29.6% | [17] 8.05%
inactive: [1] 40.3% | [2] 41.8% | [4] 59.8% | [11] 28.6% | [12] 61.1% | [13] 39.4% | [14] 62.6% | [15] 63.3% | [20] 29.3%

Cc1cc(N(CCCNc2ccnc3cc(Cl)ccc23)Cc2ccccn2)nc(N2CCOCC2)n1
inactive: [1] 97.9% | [2] 89.5% | [18] 95.6% | [4] 110% | [5] 101% | [6] 87.8% | [7] 92.5% | [8] 86% | [19] 85.2% | [11] 81.7% | [12] 95.8% | [13] 82.3% | [14] 88.5% | [15] 82.2% | [20] 97.6% | [16] 80.9% | [17] 88.6%

COc1ccc(/C=C2\COc3ccc(O)c(O)c3C2=O)c(OC)c1
active: [8] 4.18% | [9] 7.29%
inactive: [1] 90.7% | [2] 85.3% | [18] 33% | [4] 22.5% | [5] 56.2% | [6] 36.6% | [7] 114% | [10] 18.9% | [11] 41.5% | [12] 74.1% | [13] 47.3% | [14] 72.7% | [15] 31.3% | [20] 29.4% | [16] 65.5% | [17] 57.8%

N=C(N)c1ccc(-c2ccc(-c3ccc(Cl)cn3)s2)cc1
inactive: [1] 99.8% | [2] 65.8% | [18] 10.2% | [4] 91.9% | [5] 12% | [6] 63.2% | [11] 38% | [12] 52.2% | [13] 40% | [15] 14.4% | [16] 63.2% | [17] 62.4%
active: [8] 3.3% | [9] 4.73% | [10] 6.63% | [20] 4.7%

COc1cc2c(cc1OC)-c1ccc3cc4c(cc3c1N(CCCN(C)C)C2)OCO4
active: [7] 8.3% | [9] 8.66%
inactive: [1] 45.4% | [2] 60% | [18] 27.4% | [3] 38.7% | [8] 20.5% | [10] 15.3% | [19] 17.1% | [11] 27.5% | [12] 60% | [13] 52.4% | [14] 55.3% | [15] 21.7% | [20] 48% | [16] 45.5% | [17] 65.4%

C[N+](C)(C)CCOC(OCC[N+](C)(C)C)(c1ccccc1)c1ccccc1
inactive: [1] 99.4% | [2] 111% | [18] 99.9% | [4] 109% | [5] 97.6% | [6] 101% | [8] 105% | [9] 102% | [10] 89.5% | [19] 106% | [11] 105% | [12] 104% | [13] 107% | [14] 103% | [15] 124% | [16] 115% | [17] 97.9%

CN(C)c1ccc(-c2cc(-c3ccc(Nc4nc(Nc5ccccc5)nc(Nc5ccc(Cl)cc5)n4)cc3)nc(N)n2)cc1
inactive: [1] 47.2% | [2] 33.3% | [18] 50% | [4] 74.6% | [5] 46.3% | [6] 39.5% | [19] 34.1% | [11] 51.3% | [12] 36.6% | [13] 49.6% | [14] 85.4% | [15] 39.2% | [20] 49.5% | [17] 15.5%
active: [8] 5.11% | [9] -4.17%

C=C1C(=O)O[C@H]2[C@H]1CC/C(COC(=O)/C=C\C(=O)NCc1ccc(Cn3c(=O)sn(-c4ccc(OC)cc4)c3=O)cc1)=C\CC[C@@]1(C)O[C@@H]21
active: [1] -54.2% | [2] -82.9% | [3] -100% | [4] -75.4% | [5] -98.8% | [6] -66.1% | [7] 7.18% | [8] -11.4% | [9] -26.4% | [10] -27.3% | [11] 4.05% | [12] -86.8% | [13] -77% | [15] -97.3% | [20] -88.6% | [16] -21.3% | [17] -16%

CCOC(=O)c1sc(-c2ccc(OS(=O)(=O)c3ccc(C(C)(C)C)cc3)c(C=O)c2)nc1C
inactive: [1] 72.7% | [2] 40.2% | [3] 29.9% | [4] 55.8% | [5] 26.6% | [6] 20.5% | [7] 57% | [8] 29.9% | [9] 20.5% | [10] 14.5% | [11] 38.2% | [12] 64.3% | [13] 39.2% | [14] 85.5% | [15] 32% | [20] 30% | [16] 52.9% | [17] 32.4%

CCCCC1COc2cccc3c(SCC(=O)N(C)c4cccc(Cl)c4)cc[n+]1c23 (configuration not stated)
inactive: [1] 105% | [2] 113% | [3] 90.7% | [4] 110% | [5] 101% | [6] 102% | [7] 106% | [8] 105% | [9] 109% | [10] 100% | [11] 118% | [12] 109% | [13] 129% | [14] 108% | [15] 112% | [20] 121% | [16] 109% | [17] 111%

CCCNCC(=O)Nc1ccc(C(=O)OC(C)(C)CC)cc1
inactive: [1] 95.6% | [2] 98.1% | [18] 105% | [4] 93% | [7] 108% | [8] 104% | [9] 89.7% | [10] 90.6% | [19] 99.8% | [11] 104% | [12] 111% | [13] 118% | [14] 105% | [15] 99.5% | [20] 102% | [16] 105% | [17] 105%

CCOC(=O)c1c(C)[nH]c(C(=O)CCC(=O)OC)c1C
inactive: [1] 83.1% | [2] 95.2% | [18] 110% | [4] 84.3% | [7] 119% | [8] 92.8% | [9] 93% | [10] 92.5% | [19] 95.8% | [11] 103% | [12] 100% | [13] 107% | [14] 101% | [15] 104% | [20] 105% | [16] 124% | [17] 97.9%

OC(c1cccc(OCc2ccccc2)c1)c1nnc(-c2ccccc2)o1 (configuration not stated)
inactive: [1] 100% | [2] 77.3% | [18] 92.8% | [4] 143% | [5] 92.6% | [6] 95.2% | [7] 102% | [8] 75.7% | [9] 105% | [10] 92.8% | [19] 57.8% | [11] 95.9% | [12] 102% | [13] 87.1% | [14] 106% | [15] 91.7% | [20] 104% | [16] 96.9% | [17] 89.7%

CCN(CC)CCOC(=O)Nc1ccccc1Cl
inactive: [1] 88.3% | [2] 106% | [18] 103% | [4] 86.1% | [7] 114% | [8] 75.7% | [9] 94.7% | [10] 102% | [19] 88.8% | [11] 104% | [12] 110% | [13] 120% | [14] 108% | [15] 101% | [20] 108% | [16] 109% | [17] 110%

C=C1c2c(C)nn(-c3ccc(O)cc3)c2N(C)C23C[C@@H]1C1(C)c4c(C)nn(-c5ccc(O)cc5)c4N(C)C(C)(C[C@H]12)C3 (some centres not stated)
inactive: [1] 44.3% | [2] 26.1% | [18] 30% | [4] 57.3% | [5] 24.6% | [6] 27.2% | [7] 34.8% | [11] 27.8% | [12] 85.8% | [13] 32.2% | [14] 37.7% | [15] 63.2% | [20] 24.2% | [16] 52.4% | [17] 47.4%
active: [8] 4.13% | [19] -1.11%
